Data on 16 molecules can be found in PubChem BioAssay (Tox21).

For test [1], the target named is Acetylcholinesterase (Homo sapiens) (UniProt P22303). The test can be described thus: Acetylcholinesterase (AChE) small molecule antagonists: enzyme-based qHTS assay (AID 1347397; calls by dose curve; also: nearly all actives have a fitted effect of over 55% in size; also: potency is read from the fitted curve at half-maximal effect). The note with it: Potency: AChE enzyme activity inhibition; outcome: AChE enzyme activity inhibition. A digest of the protocol:
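Human recombinant acetylcholinesterase; substrate acetylthiocholine; thiocholine quantified with DTNB (colorimetric). Compound preincubation 30 min RT; reaction 10 min RT.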

For test [2] the target is unchanged. The test can be described thus: Acetylcholinesterase (AChE) small molecule antagonists: enzyme-based qHTS assay with human liver microsomes (AID 1347399; calls by dose curve; also: nearly all actives have a fitted effect of over 60% in size). The following applies: Potency: qHTS inhibition; outcome: qHTS inhibition. In a few lines:
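Recombinant human AChE (50 mU/mL in the enzyme mix) and human liver microsomes (0.25 mg/mL final) were preincubated with compound and NADPH (0.25 mg/mL final) for 30 min at 37 C. Acetylthiocholine/DTNB was then added; thiocholine was read colorimetrically after 10 min at room temperature.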

In test [3] the target is Cytochrome P450 2D6 (Homo sapiens) (UniProt P10635). The test can be described thus: Cytochrome P450 Family 2 Subfamily D Member 6 (CYP2D6) small molecule antagonists: luciferase reporter qHTS assay (AID 1671196). Also: nearly all actives have a fitted effect of over 50% in size. Also: potency is read from the fitted curve at half-maximal effect. A digest of the protocol:
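P450-Glo format: CYP2D6 converts a proluciferin substrate to luciferin in an NADPH-driven reaction lasting 1 h at room temperature. Light output, proportional to CYP2D6 activity, reflects interference by test chemicals.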

The target in test [4] is Cytochrome P450 2C19 (Homo sapiens) (UniProt P33261). The test can be described thus: Cytochrome P450 Family 2 Subfamily C Member 19 (CYP2C19) small molecule antagonists: luciferase reporter qHTS assay (AID 1671197). Also: nearly all actives have a fitted effect of over 65% in size. Also: potency is read from the fitted curve at half-maximal effect. In a few lines: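 Enzyme-substrate mix with proluciferin substrate (P450-Glo CYP2C19 system) preincubated with compounds 10 min at room temperature; NADPH regeneration solution added, 37C for 1 h; detection reagent stops reaction, luminescence read after 20 min. Ketoconazole positive control.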

For test [5], the target named is Cytochrome P450 2C9 (Homo sapiens) (UniProt P11712). The test can be described thus: Cytochrome P450 Family 2 Subfamily C Member 9 (CYP2C9) small molecule antagonists: luciferase reporter qHTS assay (AID 1671198). Also: nearly all actives have a fitted effect of over 50% in size. Also: potency is read from the fitted curve at half-maximal effect. A digest of the protocol: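 CYP2C9 activity was measured with a P450-Glo proluciferin substrate. Enzyme–substrate mix was held with compound for 10 min at room temperature, then NADPH regeneration solution was added for 1 h at 37C. Luciferin product was read as luminescence.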

In test [6] the target is Cytochrome P450 1A2 (Homo sapiens) (UniProt P05177). Put plainly: Cytochrome P450 Family 1 Subfamily A Member 2 (CYP1A2) small molecule antagonists: luciferase reporter qHTS assay (AID 1671199). Also: nearly all actives have a fitted effect of over 50% in size. Also: potency is read from the fitted curve at half-maximal effect. In a few lines: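 Inhibition of CYP1A2 conversion of proluciferin to luciferin, detected by luminescence. Reaction run 1 h at room temperature with NADPH regeneration after brief compound preincubation.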

In test [7] the target is Voltage-gated inwardly rectifying potassium channel KCNH2 (Homo sapiens) (UniProt Q12809). The test can be described thus: Human Ether-a-go-go-Related Gene (hERG) channel small molecule antagonists: fluorescence cell-based qHTS assay (AID 1671200).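 Also: hERG-expressing U2OS cells given a thallium stimulus after FluxOR II dye loading; series mostly up to about 77 µM; nearly all actives have a fitted effect of over 50% in size.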 A digest of the protocol:
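Channel function was assessed by thallium flux. Cells seeded the previous day and kept at 37 C took up FluxOR II dye over 1 h in the dark at room temperature, then sat another 10 min before stimulation.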

Test [8] deals with Acetylcholinesterase (Homo sapiens) (UniProt P22303). Put plainly: Acetylcholinesterase (AChE) small molecule antagonists: fluorescence cell-based qHTS assay (AID 1347398; calls by dose curve; also: nearly all actives have a fitted effect of over 50% in size; also: potency is read from the fitted curve at half-maximal effect). The note with it: Potency: AChE activity; outcome: AChE activity. In a few lines: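 Thiocholine generated from acetylthiocholine by SH-SY5Y cell AChE is detected with Thiolite Green (Ex/Em 490/520 nm) after 40 min at room temperature, following 30 min compound pretreatment at 37 C.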

Test [9] concerns the target Cytochrome P450 3A4 (Homo sapiens) (UniProt P08684). The test can be described thus: Cytochrome P450 Family 3 Subfamily A Member 4 (CYP3A4) small molecule antagonists: luciferase reporter qHTS assay (AID 1671201). Also: nearly all actives have a fitted effect of over 50% in size. Also: potency is read from the fitted curve at half-maximal effect. In a few lines: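 Compounds in DMSO were pin-transferred onto CYP3A4 enzyme-substrate mix and held 10 min at room temperature. NADPH regenerating solution started the reaction for 1 h; luciferin detection reagent stopped it, and luminescence was read after 20 min.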

“And” between values parts separate entries of the source, which are not always exact repeats. Equal values may be shown once. Inconclusive results are not listed. The source made the active and inactive calls. Unless noted, calls follow the shape of the dose curve; as a rule, active = well fitted curve in the direction sought with a large enough effect in the repeat runs; inconclusive = weak or mixed curves; inactive = no such curve, though single readings can be large; an effect the other way counts as inactive or inconclusive.

Acetylcholinesterase (Homo sapiens), sequence (P22303 whole entry, looked up): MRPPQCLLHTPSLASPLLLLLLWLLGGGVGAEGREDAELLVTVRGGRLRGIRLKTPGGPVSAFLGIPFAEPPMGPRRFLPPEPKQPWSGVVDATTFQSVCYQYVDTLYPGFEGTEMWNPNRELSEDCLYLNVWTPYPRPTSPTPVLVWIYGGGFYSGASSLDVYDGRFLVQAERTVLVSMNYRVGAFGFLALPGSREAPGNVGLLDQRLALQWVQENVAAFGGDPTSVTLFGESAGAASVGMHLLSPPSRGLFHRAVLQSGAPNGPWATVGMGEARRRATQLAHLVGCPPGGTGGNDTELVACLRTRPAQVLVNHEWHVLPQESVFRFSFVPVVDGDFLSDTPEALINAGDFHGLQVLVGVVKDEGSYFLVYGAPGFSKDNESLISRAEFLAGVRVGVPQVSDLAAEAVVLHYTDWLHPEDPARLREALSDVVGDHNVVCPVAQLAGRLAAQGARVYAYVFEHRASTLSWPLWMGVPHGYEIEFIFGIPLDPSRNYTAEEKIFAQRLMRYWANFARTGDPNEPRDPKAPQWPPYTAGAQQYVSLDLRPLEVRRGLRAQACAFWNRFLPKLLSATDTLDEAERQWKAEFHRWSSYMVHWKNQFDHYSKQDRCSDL
Cytochrome P450 2C19 (Homo sapiens), sequence (P33261 whole entry, looked up): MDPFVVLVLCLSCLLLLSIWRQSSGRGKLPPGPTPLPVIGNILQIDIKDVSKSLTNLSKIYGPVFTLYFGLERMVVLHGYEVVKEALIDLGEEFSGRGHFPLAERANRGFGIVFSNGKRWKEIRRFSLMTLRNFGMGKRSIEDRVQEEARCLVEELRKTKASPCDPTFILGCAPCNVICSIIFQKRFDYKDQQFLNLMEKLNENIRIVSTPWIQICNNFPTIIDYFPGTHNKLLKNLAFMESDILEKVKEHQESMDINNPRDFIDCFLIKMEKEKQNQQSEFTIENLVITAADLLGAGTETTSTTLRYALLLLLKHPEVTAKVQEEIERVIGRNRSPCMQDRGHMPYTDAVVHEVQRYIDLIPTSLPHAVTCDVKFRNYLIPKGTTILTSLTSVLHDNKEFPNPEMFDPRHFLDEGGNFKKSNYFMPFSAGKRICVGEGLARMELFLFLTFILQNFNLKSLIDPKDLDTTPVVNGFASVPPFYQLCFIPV
Cytochrome P450 2D6 (Homo sapiens), sequence (P10635 whole entry, looked up): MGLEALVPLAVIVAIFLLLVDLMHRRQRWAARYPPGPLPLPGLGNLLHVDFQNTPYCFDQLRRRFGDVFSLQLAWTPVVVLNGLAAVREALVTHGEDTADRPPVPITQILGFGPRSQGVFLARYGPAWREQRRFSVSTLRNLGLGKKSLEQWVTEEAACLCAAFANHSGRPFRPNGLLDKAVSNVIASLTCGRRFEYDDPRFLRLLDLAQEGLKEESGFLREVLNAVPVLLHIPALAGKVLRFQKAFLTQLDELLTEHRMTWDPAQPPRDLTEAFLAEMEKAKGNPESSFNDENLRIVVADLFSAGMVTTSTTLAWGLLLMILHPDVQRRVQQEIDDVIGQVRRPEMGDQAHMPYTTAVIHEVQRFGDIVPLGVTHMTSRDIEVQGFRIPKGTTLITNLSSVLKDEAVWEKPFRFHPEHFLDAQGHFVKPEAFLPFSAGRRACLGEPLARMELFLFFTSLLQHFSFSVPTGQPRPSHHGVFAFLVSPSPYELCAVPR
Cytochrome P450 1A2 (Homo sapiens), sequence (P05177 whole entry, looked up): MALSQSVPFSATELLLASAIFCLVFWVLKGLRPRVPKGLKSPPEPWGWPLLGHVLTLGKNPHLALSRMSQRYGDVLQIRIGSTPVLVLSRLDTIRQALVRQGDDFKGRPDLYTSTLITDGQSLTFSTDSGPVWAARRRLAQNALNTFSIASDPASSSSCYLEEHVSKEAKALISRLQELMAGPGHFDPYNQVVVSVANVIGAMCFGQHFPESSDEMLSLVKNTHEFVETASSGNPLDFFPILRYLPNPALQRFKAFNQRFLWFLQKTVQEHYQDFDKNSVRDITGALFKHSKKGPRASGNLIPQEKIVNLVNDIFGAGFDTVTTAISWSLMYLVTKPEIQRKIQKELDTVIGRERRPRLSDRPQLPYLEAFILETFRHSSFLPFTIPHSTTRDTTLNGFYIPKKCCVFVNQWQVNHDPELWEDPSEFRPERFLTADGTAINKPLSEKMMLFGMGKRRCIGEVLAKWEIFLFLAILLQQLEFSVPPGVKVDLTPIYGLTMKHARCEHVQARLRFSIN
Cytochrome P450 2C9 (Homo sapiens), sequence (P11712 whole entry, looked up): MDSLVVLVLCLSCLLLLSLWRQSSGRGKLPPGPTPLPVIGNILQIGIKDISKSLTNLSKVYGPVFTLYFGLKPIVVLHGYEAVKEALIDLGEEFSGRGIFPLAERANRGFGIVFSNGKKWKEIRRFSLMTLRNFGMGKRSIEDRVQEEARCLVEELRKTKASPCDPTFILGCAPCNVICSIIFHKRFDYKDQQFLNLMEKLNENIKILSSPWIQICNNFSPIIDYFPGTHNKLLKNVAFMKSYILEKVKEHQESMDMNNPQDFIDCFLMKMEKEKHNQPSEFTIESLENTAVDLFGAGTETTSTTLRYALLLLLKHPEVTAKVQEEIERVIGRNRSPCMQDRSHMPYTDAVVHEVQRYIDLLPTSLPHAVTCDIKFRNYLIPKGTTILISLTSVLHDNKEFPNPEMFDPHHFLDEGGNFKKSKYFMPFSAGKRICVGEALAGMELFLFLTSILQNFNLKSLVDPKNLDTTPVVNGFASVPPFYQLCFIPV
Cytochrome P450 3A4 (Homo sapiens), sequence (P08684 whole entry, looked up): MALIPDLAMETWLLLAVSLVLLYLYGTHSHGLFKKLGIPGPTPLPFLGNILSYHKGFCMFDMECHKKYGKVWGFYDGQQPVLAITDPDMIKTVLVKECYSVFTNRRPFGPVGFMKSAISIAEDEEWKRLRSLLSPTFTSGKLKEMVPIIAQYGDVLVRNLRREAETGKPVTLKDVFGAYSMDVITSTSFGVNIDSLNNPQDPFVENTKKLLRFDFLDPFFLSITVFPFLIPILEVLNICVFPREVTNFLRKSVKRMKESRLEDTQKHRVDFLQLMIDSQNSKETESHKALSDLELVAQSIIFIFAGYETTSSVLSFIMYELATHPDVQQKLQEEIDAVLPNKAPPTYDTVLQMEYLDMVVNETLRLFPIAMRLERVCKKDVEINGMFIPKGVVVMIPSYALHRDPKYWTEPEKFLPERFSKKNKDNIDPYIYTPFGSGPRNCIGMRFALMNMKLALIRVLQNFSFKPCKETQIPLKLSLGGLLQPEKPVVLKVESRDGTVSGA
Voltage-gated inwardly rectifying potassium channel KCNH2 (Homo sapiens), sequence (Q12809 whole entry, looked up): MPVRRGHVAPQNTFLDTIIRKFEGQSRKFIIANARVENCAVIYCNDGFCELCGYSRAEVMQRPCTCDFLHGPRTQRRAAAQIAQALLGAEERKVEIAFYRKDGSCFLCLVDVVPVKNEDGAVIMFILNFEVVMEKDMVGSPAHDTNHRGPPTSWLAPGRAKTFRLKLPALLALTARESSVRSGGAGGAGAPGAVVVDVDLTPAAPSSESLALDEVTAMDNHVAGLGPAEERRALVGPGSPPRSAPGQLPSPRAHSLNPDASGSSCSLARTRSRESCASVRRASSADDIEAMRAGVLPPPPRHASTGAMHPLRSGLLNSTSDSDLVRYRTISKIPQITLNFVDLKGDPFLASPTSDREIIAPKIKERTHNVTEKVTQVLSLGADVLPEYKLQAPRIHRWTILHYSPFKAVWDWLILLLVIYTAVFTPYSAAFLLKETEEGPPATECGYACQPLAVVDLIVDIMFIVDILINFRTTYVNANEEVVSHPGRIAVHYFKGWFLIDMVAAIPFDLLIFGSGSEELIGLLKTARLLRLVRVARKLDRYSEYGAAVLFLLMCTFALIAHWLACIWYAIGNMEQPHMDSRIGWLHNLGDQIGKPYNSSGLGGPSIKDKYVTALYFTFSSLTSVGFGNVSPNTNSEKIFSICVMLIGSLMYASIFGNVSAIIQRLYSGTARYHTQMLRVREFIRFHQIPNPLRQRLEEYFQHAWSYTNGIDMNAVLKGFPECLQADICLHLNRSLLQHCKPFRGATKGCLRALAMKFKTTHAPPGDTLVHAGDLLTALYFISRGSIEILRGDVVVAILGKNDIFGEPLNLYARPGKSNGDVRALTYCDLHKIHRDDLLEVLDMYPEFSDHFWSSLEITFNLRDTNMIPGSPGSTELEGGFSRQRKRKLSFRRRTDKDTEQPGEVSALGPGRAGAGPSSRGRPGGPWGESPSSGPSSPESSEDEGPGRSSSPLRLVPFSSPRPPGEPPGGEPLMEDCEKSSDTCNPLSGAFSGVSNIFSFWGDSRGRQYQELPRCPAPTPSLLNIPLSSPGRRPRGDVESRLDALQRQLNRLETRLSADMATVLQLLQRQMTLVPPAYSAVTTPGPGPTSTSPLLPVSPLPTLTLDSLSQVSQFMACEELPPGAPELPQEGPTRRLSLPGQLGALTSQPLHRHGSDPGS

Consider `C#C[C@]1(O)CC[C@H]2[C@@H]3CCC4=CC(=O)CCC4=C3C=C[C@@]21CC`, for which the Potency result in test [1], in test [2], in test [6] and in test [7] was “inactive” throughout. Further, the Potency in test [3] was 5.49 µM (active); in test [4], 2.45 µM (active); in test [5], 0.776 µM (active).

With `CCC(=O)O[C@@H]1C=C2CCC3C(CCC4(C)C3CC[C@@H]4OC(=O)CC)C2CC1` (stereo not given in full), the Potency result in test [1], in test [8], in [3], in [7] and in test [9] was “inactive” each time. Besides, the Potency in [5] was 15.5 µM (active).

With `C[N+]1(CCF)[C@@H]2CC[C@H]1CC(OC(=O)C(O)(c1ccccc1)c1ccccc1)C2` (stereo not given in full), the Potency result in test [1], in [2], in test [4], in test [5], in [6] and in test [7] was “inactive” each time. Besides, the Potency entry in [9] was “inactive”. Besides, in test [3], the Potency is 17.4 µM (active).

As for `Oc1cccc(Cl)c1`, the Potency entry in test [1], in test [8], in test [3], in test [5], in test [7] and in test [9] was “inactive” throughout.

`N#CC(C#N)=Cc1ccc(O)c(O)c1`: the Potency result in test [1], in test [8], in test [3], in test [4], in test [7] and in [9] was “inactive” each time. Besides, the Potency in [5] was 17.4 µM (active).

As to `COC(=O)Cc1ccccc1`, the Potency result in test [1], in test [2], in test [3], in test [4], in test [6] and in [7] was “inactive” in each case. The Potency entry in test [9] is “inactive”.

For `CC[N+]1(CCOC(=O)C(O)(c2ccccc2)c2ccccc2)CCCCC1`, the Potency entry in test [1], in [2], in test [4], in test [5], in test [6] and in test [7] was “inactive” in each case. In test [9], the Potency entry was “inactive”. The Potency in test [3] is 0.977 µM (active).

Consider `C=CCOCC1CO1` (stereo not given), for which the Potency result in [1], in test [2], in test [3], in test [4], in test [5] and in test [7] was “inactive” throughout. For the same molecule, the Potency in [9] is 30.9 µM (active).

As for `O=C([O-])c1ccccn1.O=C([O-])c1ccccn1.O=C([O-])c1ccccn1.[Cr+3]`, the Potency result in test [1], in test [8] and in [7] was “inactive” in each case. Moreover, the Potency in [3] and in [6] was 79.9 µM (active) throughout.

As for `C[N+]1(CCC(C(N)=O)(c2ccccc2)c2ccccc2)CCCCC1`, the Potency result in test [1], in [2], in test [4], in [5], in [6] and in test [7] was “inactive” throughout. In test [9], the Potency result is “inactive”. For the same molecule, the Potency in test [3] is 8.71 µM (active).

Turning to `CNC(=O)Oc1cccc(N=CN(C)C)c1`, the Potency in test [1] is 20 µM (active); in test [8], 3.56 µM (active); in test [3] it was 79.6 µM (active); in test [4], 79.6 µM (active); in test [5] it was 79.6 µM (active). Besides, the Potency entry in [7] and in [9] was “inactive” each time.

Turning to `c1ccc2sc(SNC3CCCCC3)nc2c1`, the Potency result in [1], in [2], in test [7] and in test [9] was “inactive” each time. Moreover, the Potency is 19.8 µM (active) and 35.6 µM (active) in test [3]; 31.4 µM (active) and 22.4 µM (active) in test [4]; 31.4 µM (active) and 17.8 µM (active) in test [5]; 55.8 µM (active) and 35.6 µM (active) in test [6].

For the molecule `CN[C@@H](C)[C@H](O)c1ccccc1`, the Potency entry in test [1], in [8], in test [4], in test [5], in [6] and in test [7] was “inactive” in each case. Moreover, in test [9], the Potency entry is “inactive”.

Turning to `CCCC[N+]1(C)[C@@H]2CC(OC(=O)[C@H](CO)c3ccccc3)C[C@H]1[C@@H]1O[C@@H]12` (stereo not given in full), the Potency result in [1], in [2], in test [4], in test [5], in test [6] and in [7] was “inactive” throughout. Besides, the Potency entry in test [9] is “inactive”. Further, the Potency in [3] was 1.55 µM (active).

Consider `O=C(O)C(F)(F)C(F)(F)C(F)(F)C(F)(F)C(F)(F)C(F)(F)C(F)(F)C(F)(F)F`, for which the Potency entry in test [1], in test [2], in [3], in test [6], in test [7] and in [9] was “inactive” throughout. In addition, the figures for the Potency in test [4] and in test [5] were 71 µM (active) and 1.78 µM (active), respectively.

As to `CC1(C)CC(=O)CC(C)(C)N1[O]`, the Potency entry in [1], in [2], in test [3], in [4], in test [5] and in test [6] was “inactive” in each case. Further, the Potency result in test [7] and in test [9] was “inactive” throughout.
